Measured values: PubChem BioAssay AID1851 (National Center for Advancing Translational Sciences (NCATS), 2009)
Values joined by “and” are separate entries in the source; they are usually repeats but may differ in a detail not shown here. Identical values can stand only once. The campaign covered roughly 16,000 compounds. About 4,000 (25%) were called active. Roughly 26% stayed inconclusive and do not appear here. The call rests on the fitted dose curve; in most records, active means well fitted curve in the direction sought with a large enough effect; inconclusive means small, poorly fitted or top-dose-only effect, or effect the other way; inactive means no such curve, though single readings can be large or run the other way. The list is a sample of the results.
On the % scale 0 is the no-effect control and ±100 the full control effect.

The compounds below were run against Cytochrome P450 2C9 (Homo sapiens) (UniProt P11712) (assay: Cytochrome panel assay with activity outcomes). Details: recombinant CYP, pro-luciferin dealkylation, luminescence, p450-cyp2c9; series mostly up to 57.1 µM.
Chain of Cytochrome P450 2C9 (Homo sapiens) (P11712 whole entry, looked up): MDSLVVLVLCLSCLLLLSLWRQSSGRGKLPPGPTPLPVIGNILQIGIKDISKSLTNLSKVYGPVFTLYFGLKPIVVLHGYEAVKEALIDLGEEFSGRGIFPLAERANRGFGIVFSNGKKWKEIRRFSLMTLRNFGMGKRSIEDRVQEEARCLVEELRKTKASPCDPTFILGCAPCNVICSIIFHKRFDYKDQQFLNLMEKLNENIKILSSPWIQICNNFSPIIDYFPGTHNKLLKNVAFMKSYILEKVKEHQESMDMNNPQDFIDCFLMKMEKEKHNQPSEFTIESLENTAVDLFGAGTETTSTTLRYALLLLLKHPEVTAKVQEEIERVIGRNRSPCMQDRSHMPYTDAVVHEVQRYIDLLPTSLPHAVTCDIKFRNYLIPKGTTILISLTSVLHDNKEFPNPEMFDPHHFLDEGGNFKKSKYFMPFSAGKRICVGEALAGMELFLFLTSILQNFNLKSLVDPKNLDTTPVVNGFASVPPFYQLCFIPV
For `CCC(CC)C(=O)Nc1ccc(C)c(O)c1`, the AC50 was 3.16 µM (active). With `O=C(O)C1C2C=CC3(CN(Cc4ccccn4)C(=O)C13)O2` (stereo unspecified) the AC50 was “inactive”. With `COC(=O)N1CCC2(CC1)CCN(c1ccccn1)CC2` the AC50 was “inactive”. `Cc1ccc(C(=O)CN(C(=O)c2ccc(Cl)cc2)N2C(=O)c3ccccc3C2=O)cc1` was tested, and the AC50 was 3.16 µM (active). For `CC(=O)Nc1ccc(OC[C@@H](O)CNC(C)C)cc1`, the AC50 was “inactive”. In the case of `CN(C(=S)NC(=O)c1ccccc1Br)C1CCCCC1`, the AC50 is reported as “inactive”. For `COc1ccc(C(=O)NNC(=S)NC(=O)c2ccco2)cc1`, the AC50 was 7.08 µM (active). `COc1ccc(-c2csc(NC(=O)CCn3cnc4ccccc4c3=O)n2)cc1OC` was tested, and the AC50 was 1 µM (active). For `CCCN(CCC)CCCNC(=O)c1cc2cc3ccc(OC)cc3nc2o1`, the AC50 was “inactive”. `COCC(=O)N1CCC2(CC1)CCN(C(=O)Nc1cccc(F)c1)CC2` was tested, and the AC50 was “inactive”. `COc1ccc(-n2cccc2C=O)cc1OC` was tested, and the AC50 was “inactive”. In the case of `O=C(NCCCN1CCCCCC1)[C@@H](c1ccccc1)C1CCCCC1`, the AC50 is reported as “inactive”. In the case of `Nc1c(S(=O)(=O)c2ccccc2)c2nc3ccccc3nc2n1Cc1ccco1`, the AC50 is reported as 3.55 µM (active). In the case of `CC(C)n1c(O)c(/C=C2\C=Nc3ccccc32)sc1=Nc1ccccc1`, the AC50 is reported as 2.51 µM (active). `O=c1c(-c2cccc(Cl)c2)nc2cncnc2n1Cc1ccccc1` was tested, and the AC50 was 1.26 µM (active). In the case of `COc1ccc([C@@H]2CC(=O)c3c(O)cc(O[C@H]4O[C@@H](CO[C@H]5O[C@@H](C)[C@@H](O)[C@@H](O)[C@@H]5O)[C@@H](O)[C@@H](O)[C@@H]4O)cc3O2)cc1O`, the activity, negative = inhibition is reported as 9.98% [at 25.6 µM] (inactive). For `N#Cc1cccc(NC(=O)N2CCCC3(CCN(C(=O)c4ccco4)CC3)C2)c1`, the AC50 was 3.98 µM (active). In the case of `C[C@@H](CN(C)C)CN1c2ccccc2CCc2ccccc21`, the AC50 is reported as “inactive”. `Cc1oncc1C(=O)Nc1ccc(C(F)(F)F)cc1` was tested, and the AC50 was “inactive”. For `NC(N)=[N+]1CCc2ccccc2C1`, the AC50 was “inactive”. For `O=C(CSc1nc2ccccc2o1)NC(=O)NCc1ccccc1`, the AC50 was 7.08 µM (active). In the case of `CNc1ncnc2ccc(-c3cccc(OC)c3)cc12`, the AC50 is reported as 0.501 µM (active). With `Cc1n[nH]c(=O)nc1NCc1ccccc1Cl` the AC50 was “inactive”. With `COC(=O)C/C=C\[C@@H](C)[C@@H](/C=N\O[C@@H](C)CN1CCCc2nc(C)c(C)cc21)OC` the activity, negative = inhibition was -19.3% [at 11.4 µM] (inactive). `S=C(S)N1CCCC1` was tested, and the AC50 was 2 µM (active). `C[N+](C)(C)/N=C\c1ccc(O)c(O)c1` was tested, and the activity, negative = inhibition was -5.12% [at 11.4 µM] (inactive). In the case of `CCc1ccc(C(=O)COC(=O)C(Cc2ccccc2)NC(=O)C2CCC(C)CC2)cc1` (stereo unspecified), the AC50 is reported as “inactive”. With `CC1CCOC2(O1)C(=O)N(CN1CCN(c3ccccc3F)CC1)c1ccccc12` (stereo unspecified) the AC50 was “inactive”. For `Cc1ccc(NC2=NC(c3ccccc3)n3c(nc(C)cc3=O)N2)c(C)c1` (stereo unspecified), the AC50 was 35.5 µM (active). For `COCCNc1ncnc2ccc(-c3cccc(NS(C)(=O)=O)c3)cc12`, the activity, negative = inhibition was 16.7% [at 2.29 µM] (inactive). With `COc1ncc2nc(CCc3ccccc3)c(=O)n(CCC#N)c2n1` the AC50 was “inactive”. In the case of `c1ccc(-n2ncc3c(NCCCN4CCOCC4)ncnc32)cc1`, the AC50 is reported as “inactive”. `CC(C)(C)Cn1nc(-c2ccc(Cl)cc2)c2c(N)ncnc21` was tested, and the AC50 was “inactive”. For `CCc1ccc(OCC(=O)OC2CCS(=O)(=O)C2)cc1` (stereo unspecified), the AC50 was “inactive”. In the case of `COc1ccc(-c2nc3cnc(N4CCOCC4)nc3n(CCc3ccccc3)c2=O)cc1`, the AC50 is reported as “inactive”. In the case of `NC(=O)N[C@H]1NC(=O)NC1=O`, the AC50 is reported as “inactive”. For `COc1ccccc1CNc1ncnc2ccc(-c3cccnc3)cc12`, the activity, negative = inhibition was 6.62% [at 2.29 µM] (inactive). In the case of `CCCN(CCC)S(=O)(=O)c1ccc(C(=O)O)cc1`, the activity, negative = inhibition is reported as -6.8% [at 25.6 µM] (inactive). In the case of `c1cc(NNc2cccc(-c3nn[nH]n3)c2)cc(-c2nn[nH]n2)c1`, the activity, negative = inhibition is reported as -4.17% [at 11.4 µM] (inactive). With `O=c1c(-c2cc(F)cc(F)c2)nc2cncnc2n1Cc1ccccc1Cl` the AC50 was 3.98 µM (active). In the case of `CCOc1cc(-c2noc(N)c2C#N)cc(OCC)c1OCC`, the AC50 is reported as 7.94 µM (active). For `CCCC[C@H]1C[C@@H]1[C@@H]1N(P(=O)(c2ccccc2)c2ccccc2)C[C@@](O)(c2ccccc2)CC12CC2`, the AC50 was “inactive”. With `Nc1ncnc2c1ncn2CCCCC(=O)O` the activity, negative = inhibition was 9.41% [at 11.4 µM] (inactive). With `COc1ccc(/C=C2\OC(=O)c3c(OC)cccc32)cc1OC` the AC50 was “inactive”. With `O=c1c(-c2ccccc2)nc2cncnc2n1-c1ccccc1` the AC50 was 15.8 µM (active). In the case of `COc1ccccc1CNc1ncnc2ccc(-c3ccccc3CN(C)C)cc12`, the activity, negative = inhibition is reported as -2.92% [at 2.29 µM] (inactive). With `CCCC(=O)Nc1cc(-c2cn3cccnc3n2)ccc1OC` the AC50 was “inactive”. `CCCCCC(=O)O[C@H](CC(=O)O)C[N+](C)(C)C` was tested, and the AC50 was “inactive”. `CCC/C=C(\CCC)C(NS(=O)(=O)c1ccc(C(F)(F)F)cc1)c1ccc(C(=O)OC)cc1` (stereo unspecified) was tested, and the AC50 was 3.16 µM (active). With `COc1ccc(/C(O)=C2/C(=O)C(=O)N(CCCC(=O)O)C2c2ccc(OC)cc2)cc1` (stereo unspecified) the AC50 was “inactive”. In the case of `Cc1nc(SCC(=O)Nc2c(C)n(C)n(-c3ccccc3)c2=O)nc(C)c1C`, the AC50 is reported as “inactive”. In the case of `O=C1C[C@@H](O)[C@@H](O)[C@H]2[C@@H]3C(=O)N(c4cccc(Oc5ccccc5)c4)C(=O)[C@@H]3CC[C@H]12`, the activity, negative = inhibition is reported as -10.3% [at 11.4 µM] (inactive) and 1.22% [at 11.4 µM] (inactive). `CN1CCN(CCCNC(=O)C2CCN(c3nnc(-n4cccc4)s3)CC2)CC1` was tested, and the AC50 was “inactive”. `Cc1ccc(NC(=O)Nc2ncccc2C)cc1` was tested, and the AC50 was 28.2 µM (active). `CC#CCCCC(=O)Nc1cc(OC)nc(OC)n1` was tested, and the AC50 was 11.2 µM (active). In the case of `COC(=O)N1CCC2(CCN(Cc3nccs3)CC2)CC1`, the AC50 is reported as “inactive”. For `Cc1ccccc1C(=O)N1CCN(c2ccc([N+](=O)[O-])c(N3CCOCC3)c2)CC1`, the AC50 was 5.01 µM (active). In the case of `NC(=O)c1ccc[n+](CC(=O)OCCC23CC4CC(CC(C4)C2)C3)c1`, the AC50 is reported as “inactive”. With `c1ccc2nc(C3=NCCN3)ccc2c1` the AC50 was “inactive”. With `CCc1nnc(NC(=O)CCC(=O)NCc2ccccc2OC)s1` the AC50 was “inactive”. In the case of `Nc1nc2c(ncn2COCCO)c(=O)[nH]1`, the AC50 is reported as “inactive”. With `CCOC(=O)N1CCC(NC(=O)CS(=O)(=O)Cc2nc(-c3cccc(OC)c3)oc2C)CC1` the AC50 was 25.1 µM (active). `C=CCNC(=O)c1onc(CSc2ccc(F)cc2)c1C(=O)O` was tested, and the AC50 was 8.91 µM (active). For `CCCCOc1ccccc1C1CC(=O)NC2=C1C(=O)CCC2` (stereo unspecified), the AC50 was 17.8 µM (active). With `CN1CCN(c2ccc([N+](=O)[O-])cc2NC(=O)c2ccccc2Cl)CC1` the AC50 was “inactive”. In the case of `COC(=O)C/C=C\[C@@H](C)[C@@H](/C=N\O[C@@H](C)CN1CCCCc2nc(C)c(C)cc21)NS(=O)(=O)c1ccc(C)cc1`, the activity, negative = inhibition is reported as -13.5% [at 11.4 µM] (inactive). With `O=C(N/N=C/C1C(c2ccccc2)C1(Cl)Cl)c1cccc(Br)c1` (stereo unspecified) the AC50 was 2 µM (active). For `O=C(Cn1cccc1C(=O)c1ccccc1)NCc1cccs1`, the AC50 was “inactive”. For `CNCC[C@H](Oc1ccccc1OC)c1ccccc1`, the AC50 was “inactive”. For `COC(=O)[C@@]1(Cc2ccccc2)[C@H]2c3cc(C(=O)N4CCCC4)n(Cc4ccc(O)c(OC)c4)c3C[C@H]2CN1C(=O)c1ccccc1`, the AC50 was 2.51 µM (active). `O=S(=O)(c1ccccc1)N1CCC2(CCCN(c3ccccc3)C2)CC1` was tested, and the AC50 was 1.26 µM (active). For `O=C(N/N=C1/C[C@@H](O)[C@@H](O)[C@@H]2[C@H]3C(=O)N(c4ccc(F)cc4F)C(=O)[C@@H]3CC[C@@H]12)OCc1ccccc1`, the activity, negative = inhibition was -1.14% [at 11.4 µM] (inactive). `O=C1SC(c2ccccc2)=C/C1=C\N1CCCCC1` was tested, and the AC50 was 11.2 µM (active). `C/C(=N\N=C1\NC(=O)CC(C(=O)O)S1)c1cccs1` (stereo unspecified) was tested, and the AC50 was “inactive”. In the case of `COc1ccc(C(O)P(=O)(OC(C)C)OC(C)C)cc1OC` (stereo unspecified), the AC50 is reported as 7.94 µM (active). For `O=C(O)C[C@@H](C(=O)O)C1c2ccccc2-c2ccccc21`, the activity, negative = inhibition was -12.1% [at 11.4 µM] (inactive). For `COc1cc(OC)c2cc(-c3ccncc3)cnc2c1`, the AC50 was “inactive”. In the case of `OC[C@@H]1O[C@@H](O)[C@H](N=Cc2ccc3c(c2)OCO3)[C@@H](O)[C@@H]1O`, the activity, negative = inhibition is reported as 12.1% [at 11.4 µM] (inactive). For `CCOC(=O)c1c(CC(C)C)csc1NC=O`, the AC50 was 10 µM (active). With `Cc1cccc(NC(=S)NC(=O)CCc2ccccc2)c1` the AC50 was 7.94 µM (active). In the case of `Cc1nc2ccccc2c(=O)n1NC(=O)c1ccccc1Cl`, the AC50 is reported as 7.94 µM (active). In the case of `CNc1ccnc(-c2ccccc2CN(C)C)n1`, the activity, negative = inhibition is reported as 0.444% [at 2.29 µM] (inactive). `O=C(O)CSc1sc(=S)sc1SCC(=O)O` was tested, and the AC50 was “inactive”. `CCN1CCC[C@H]1CNC(=O)c1c(OC)ccc(Br)c1OC` was tested, and the AC50 was “inactive”. For `CS[C@]12C(=O)C[C@]3(C)[C@@H](CC[C@@]3(O)C(=O)CO)[C@@H]1CCC1=CC(=O)CC[C@]12C`, the activity, negative = inhibition was 11.9% [at 11.4 µM] (inactive). For `Cc1ccc(N2C(=O)CSC2c2cccnc2)cc1F` (stereo unspecified), the AC50 was “inactive”. In the case of `CC(=O)Nc1nnc(S(N)(=O)=O)s1`, the activity, negative = inhibition is reported as -15.9% [at 25.6 µM] (inactive). In the case of `C=C1CC[C@H](O)C/C1=C/C=C1\CCC[C@]2(C)[C@H]1CC[C@H]2[C@@H](C)/C=C\[C@@H](C)C(C)C`, the AC50 is reported as “inactive”. For `CCOC(=O)C1(C(=O)O)NC(=O)CC1c1ccccc1` (stereo unspecified), the AC50 was “inactive”. In the case of `NCCSCCc1ccccc1`, the activity, negative = inhibition is reported as -27.8% [at 11.4 µM] (inactive). `NCCc1nc(-c2nc(C(=O)O)cs2)cs1` was tested, and the activity, negative = inhibition was -10.5% [at 11.4 µM] (inactive).
